Measured values as given in ChEMBL document CHEMBL3988442, “University of Dundee, Small-Polar-MMV Screening Library” (2021).
The whole screen tested about 48,000 compounds, of which about 13,000 (27%) showed an effect of 50% or more. The list shows a part of the results.

These compounds were tested on Wolbachia pipientis (assay: Anti-Wolbachia Cell-Based Screen). Details: 5 µM.
Format: functional
Parameters: scale not given: in the data most compounds retested in dose-response had high values
For `Cc1[nH]c(=O)sc1S(=O)(=O)N1CCCC1C(=O)NCc1ccsc1` (centres undefined), the “Percent Effect” value was 1.823%. For `CCCN(C)c1ccc(C(=O)Nc2c(C)nn(C(C)C)c2C)cc1`, the “Percent Effect” value was 9.882%. `COCCn1cnc2c(F)cc(Br)cc2c1=O` was tested, and the “Percent Effect” value was 109.9%. In the case of `COc1ccc2[nH]c(=O)c(CN(C)CCN3CCCC3)cc2c1`, the “Percent Effect” value is reported as -6.943%. `CCN(CC)S(=O)(=O)N1CCCC1CC(=O)c1cccs1` (centres undefined) was tested, and the “Percent Effect” value was 1.947%. For `CC(C)n1nc2c(cc1=O)CN(CC(=O)N(C)c1nccs1)CC2`, the “Percent Effect” value was -24.74%. For `CS(=O)(=O)N1CC(c2nc[nH]n2)c2cc(C(=O)NC3CCCC3)ccc21` (centres undefined), the “Percent Effect” value was 0.6803%. For `CN(Cc1ccco1)C[C@H]1OC[C@@H]2CN(c3ncc(F)cn3)CC[C@@H]21.O=C(O)C(F)(F)F.O=C(O)C(F)(F)F`, the “Percent Effect” value was 81.17%. With `COC(=O)c1ccc(NC(=O)CNCc2ccco2)cc1` the “Percent Effect” value was -10.44%. In the case of `CCN(C(=O)CN1CCCC1c1cccs1)c1ccccc1C` (centres undefined), the “Percent Effect” value is reported as 5.729%. In the case of `CN1C(=O)CO[C@H](c2ccc(NC(=O)Nc3ccccc3)cc2)[C@H]1CO`, the “Percent Effect” value is reported as -13.1%. For `CCOc1ncccc1CN1Cc2ncccc2C1=O`, the “Percent Effect” value was 24.49%. For `CC1CCC(NS(=O)(=O)CC(=O)Nc2ccc(N3CCCC3)cn2)CC1` (centres undefined), the “Percent Effect” value was -1.172%. With `CC(=O)N1CCCn2nc(CNS(=O)(=O)N3CCCCCC3)cc2C1` the “Percent Effect” value was -0.4584%. `COc1ccc(NC(C)C(=O)N2CCCC2)cn1` (centres undefined) was tested, and the “Percent Effect” value was 2.582%. With `CCc1nn(C)c(CC)c1CNC(=O)Nc1cccc([S+](C)[O-])c1` (centres undefined) the “Percent Effect” value was 3.217%. For `CCn1ncnc1CN1CCC(CNC(=O)c2ccccc2C#N)C1` (centres undefined), the “Percent Effect” value was 115.7%. With `COC[C@@]12CCC[C@@H]1CN(C(=O)Cc1ccco1)C2` the “Percent Effect” value was -55.3%. In the case of `CCOC(=O)[C@@H]1[C@@H](O)C(=O)N(C)C12CCN(C(=O)c1ccco1)CC2`, the “Percent Effect” value is reported as 104.5%. With `O=S(=O)(Nc1nccs1)c1cc(Cl)cc2c1OCC2` the “Percent Effect” value was -24.06%. `NC(=O)c1ccc(S(=O)(=O)NCCc2ccccn2)cc1` was tested, and the “Percent Effect” value was -9.373%. With `Cc1nc(CN2CCC(NS(C)(=O)=O)CC2)co1` the “Percent Effect” value was -13.72%. In the case of `CCOC(=O)C1(Cc2ccc(Cl)cc2)CCN(Cc2ncc[nH]2)CC1`, the “Percent Effect” value is reported as -10.72%. With `Cc1ccc2oc(=O)n(CC(=O)N3CCC4(CC3)CN(C)C(=O)O4)c2c1` the “Percent Effect” value was -3.778%. In the case of `O=C(O)C(F)(F)F.O=C1COC2(CCN(Cc3ccc(F)cc3)CC2)CN1`, the “Percent Effect” value is reported as 10.25%. In the case of `CCc1nnc(CN2CCC3(CC2)Nc2ccccc2NC3=O)o1`, the “Percent Effect” value is reported as 8.139%. In the case of `O=C(NCCn1ccc(-c2ccncc2)n1)c1ccncc1`, the “Percent Effect” value is reported as -0.4931%. `CS(=O)(=O)NC1CCN(CCOCc2ccccc2)CC1` was tested, and the “Percent Effect” value was 0.008163%. For `Cc1cccc(C(C(=O)N2CC(c3cccnc3)C2)N(C)C)c1` (centres undefined), the “Percent Effect” value was -9.21%. With `CC(=O)N1CCC(NC(=O)c2cc(Cl)ccc2-n2cnnn2)CC1` the “Percent Effect” value was 22.58%. For `COCCn1c(C(=O)NCC(C)C(=O)O)cc2ccccc21` (centres undefined), the “Percent Effect” value was 18.09%. In the case of `NC(=O)N1CCCC(C(=O)NCCOc2ccc(F)c(F)c2)C1` (centres undefined), the “Percent Effect” value is reported as -0.02905%. With `CCCN(Cc1cccnc1)C(=O)C1CCN(Cc2ccco2)CC1` the “Percent Effect” value was 2.103%. With `Cc1cccnc1CC(C)N(C)C(=O)c1cccs1` (centres undefined) the “Percent Effect” value was -6.366%. `CC(=O)c1ccc(N2CCCC(CO)(CCOc3ccccc3)C2)nc1` (centres undefined) was tested, and the “Percent Effect” value was 5.356%. With `CCc1ncncc1C(=O)NCCNc1ncnc2sccc12` the “Percent Effect” value was -23.73%. `CN(Cc1cc(-c2ccccc2)no1)C1CCCN(c2cccnn2)C1` (centres undefined) was tested, and the “Percent Effect” value was -1.752%. With `CC(C)n1[nH]c(=O)c2c1NC(=O)CC2C1CCCCC1` (centres undefined) the “Percent Effect” value was 0.5792%. In the case of `O=C(c1cscn1)N1CCn2cnc(COCC3CC3)c2C1`, the “Percent Effect” value is reported as -4.402%. In the case of `CC(NC(=O)NCCCc1n[nH]c(N)c1C#N)c1cccs1` (centres undefined), the “Percent Effect” value is reported as -7.784%. `CN(Cc1ccco1)C[C@H]1OC[C@@H]2CCN(Cc3cccnc3)C[C@@H]21.O=C(O)C(F)(F)F.O=C(O)C(F)(F)F.O=C(O)C(F)(F)F` was tested, and the “Percent Effect” value was 7.341%. `COC(=O)CC(NC(=O)c1cccc(CS(C)(=O)=O)c1)c1cccs1` (centres undefined) was tested, and the “Percent Effect” value was 18.46%. With `O=C(CC1CCc2ccccc21)NCCSc1cnn[nH]1` (centres undefined) the “Percent Effect” value was -1.678%. `O=C(c1cc(C2CC2)[nH]n1)N1CCN(Cc2ccc3c(c2)OCO3)CC1` was tested, and the “Percent Effect” value was 118.4%. `CC(C)C1CN(Cc2nccn2C(C)C)CCC(=O)N1CC1CC1` (centres undefined) was tested, and the “Percent Effect” value was -13.37%. For `COCCN1C[C@@H]2CN(Cc3ccc(C)s3)CCC[C@]2(C(=O)O)C1.O=C(O)C(F)(F)F.O=C(O)C(F)(F)F`, the “Percent Effect” value was 111.2%. `CNCC(=O)Nc1ccc(-c2cnc(NCCS(C)(=O)=O)nc2)cc1` was tested, and the “Percent Effect” value was 99.21%. In the case of `CCNC(c1ccc(OC)cc1)c1cccnc1` (centres undefined), the “Percent Effect” value is reported as -6.571%. With `Cc1nc(-c2ccco2)ccc1C(=O)N1CCc2nnc(N)cc2C1` the “Percent Effect” value was -5.155%. In the case of `CN1C(=O)CCN(C(=O)C2CCCCC2)c2ccccc21`, the “Percent Effect” value is reported as -31.28%. For `CN(Cc1ccc([S+](C)[O-])cc1)c1cncc(Cl)n1` (centres undefined), the “Percent Effect” value was -12.95%. For `Cc1ccccc1-n1cc(CNc2ncnc3c2CCNCC3)cn1`, the “Percent Effect” value was 113.8%. For `Cc1ccc(C(C(=O)NCCc2nc(C)cc(=O)[nH]2)N(C)C)cc1` (centres undefined), the “Percent Effect” value was -13.39%. `Nc1cc(CCC2CN(Cc3ccc4c(c3)OCCO4)CCO2)ccn1` (centres undefined) was tested, and the “Percent Effect” value was 90.24%. `CC(C)NC(=O)CCNC(=O)c1cc(Br)cn1C(C)C` was tested, and the “Percent Effect” value was 8.916%. `Cc1noc(C)c1CC(=O)NCCN1CCN(S(C)(=O)=O)CC1` was tested, and the “Percent Effect” value was -3.578%. In the case of `CN(CC(=O)N1CCc2[nH]c3ccc(F)cc3c2C1)CC1OCCO1`, the “Percent Effect” value is reported as 90.48%. For `Cc1ccc2cc(CNCCCN3CCOCC3)c(=O)[nH]c2c1`, the “Percent Effect” value was -6.489%. In the case of `Cc1cnc(C(C)(C)NC(=O)NCc2ccon2)s1`, the “Percent Effect” value is reported as -28.31%. `COCCCN(Cc1cc(O)nc2ccccc12)C(=O)NC(C)C` was tested, and the “Percent Effect” value was 116.8%. `CCc1cc(N(C)Cc2nonc2C)nc(N(C)C)n1` was tested, and the “Percent Effect” value was 93.32%. `Cc1nc(S(=O)(=O)CCn2cccn2)n(C2CCCC2)c1C` was tested, and the “Percent Effect” value was -3.165%. `COc1ccc(C(C)NC(=O)Nc2nccs2)cc1OC` (centres undefined) was tested, and the “Percent Effect” value was -9.507%. With `O=C(c1ccc(F)cc1F)N1CC[C@H](O)[C@@H](N2CCOCC2)CC1` the “Percent Effect” value was 0.4748%. In the case of `CN1CCN(C(=O)[C@H]2C[C@H]3[C@H](CCN3Cc3cccs3)O2)CC1.O=C(O)C(F)(F)F.O=C(O)C(F)(F)F`, the “Percent Effect” value is reported as 106.2%. `COc1ccc(CNC(=O)NCc2ccc(C(N)=O)cc2)cn1` was tested, and the “Percent Effect” value was 4.713%. `COC(=O)c1ccccc1NC(=O)c1nc2ccccc2n(C)c1=O` was tested, and the “Percent Effect” value was 2.974%. `Cc1ccc(N2CCCC(N(C)Cc3cc(C)on3)C2)nn1` (centres undefined) was tested, and the “Percent Effect” value was -10.05%. `CCC1CCN(CCn2cnc3c(C)csc3c2=O)CC1` was tested, and the “Percent Effect” value was -5.154%. For `Cc1ccc(C)c(NC(=O)Cc2c(C)nc3c(c2C)c(=O)[nH]n3C)c1`, the “Percent Effect” value was 0.2479%. For `Cc1ccccc1Oc1ncccc1CNC(=O)Cn1cccnc1=O`, the “Percent Effect” value was -3.943%. `O=C(O)C(F)(F)F.O=C([C@H]1CCCO1)N1CCCC2(CCN(Cc3ccncc3)C2=O)C1` (some centres undefined) was tested, and the “Percent Effect” value was 14.29%. `Cc1ccc(OC2CCN(C(=O)Cc3c(C)[nH]c(=O)[nH]c3=O)CC2)cc1` was tested, and the “Percent Effect” value was 33.83%. For `Cn1nccc1C(=O)N1C[C@@H]2CN(S(C)(=O)=O)CCO[C@@H]2C1`, the “Percent Effect” value was 115.5%. In the case of `CC(C)N1CCCn2nc(C(=O)NCc3ccccc3F)cc2C1`, the “Percent Effect” value is reported as -19.91%. For `c1c(CN2CCCCC2)nc2n1CCN(CC1CC1)C2`, the “Percent Effect” value was 5.412%. For `Cc1ccccc1N1CCCN(C(=O)c2nn(C)cc2Cl)CC1`, the “Percent Effect” value was 7.51%. With `O=C(O)C(F)(F)F.O=C(O)C(F)(F)F.c1ccc(OCc2n[nH]c3c2CN(Cc2cccs2)C3)nc1` the “Percent Effect” value was -9.854%. For `O=C(c1sccc1C1CC1)N1CCCN(Cc2cscn2)CC1`, the “Percent Effect” value was 113.8%. In the case of `CN1CCN(C2CCN(CCCOc3ccc(F)cc3)CC2)C1=O`, the “Percent Effect” value is reported as 81.83%. With `CC1(NC(=O)Cc2csc(C(C)(C)C)n2)CCS(=O)(=O)C1` (centres undefined) the “Percent Effect” value was -4.538%. For `CCO[C@H]1CO[C@@]2(CCCN(S(=O)(=O)c3ccccc3)C2)C1`, the “Percent Effect” value was -23.06%. For `CSc1ccc(C(=O)N2CCOCC2c2c(C)nn(C)c2C)o1` (centres undefined), the “Percent Effect” value was 94.08%. `CNc1ncc(-c2ccnn2C2CCN(C(C)=O)CC2)cn1` was tested, and the “Percent Effect” value was 109.9%. `Cn1cc(C2CCCN2C(=O)c2cnc(-c3ccco3)s2)cn1` (centres undefined) was tested, and the “Percent Effect” value was 97.73%. `CCn1ncc2c1NC(=O)CC2c1cnc(NCc2ccccc2)nc1` (centres undefined) was tested, and the “Percent Effect” value was 4.243%. `O=S(=O)(CCN1CCCC1Cn1cncn1)c1ccccc1` (centres undefined) was tested, and the “Percent Effect” value was 102.1%. With `Cn1cc(CNC2CCc3c(ccc(=O)n3C)C2)cn1` (centres undefined) the “Percent Effect” value was 106.3%. In the case of `O=C(Cc1nc(-c2ccncc2)n[nH]1)N1CCOCC1`, the “Percent Effect” value is reported as 104.3%. `COCC(C)NC(=O)c1nnn(-c2ccc(OC)cc2)n1` (centres undefined) was tested, and the “Percent Effect” value was 5.009%. With `COc1ccccc1OCC(=O)Nc1ncccc1OC(F)F` the “Percent Effect” value was -1.305%. For `CC(C)CCOCCNC(=O)Nc1cc(C(F)(F)F)c[nH]c1=O`, the “Percent Effect” value was -4.49%. With `Cc1nc(C(C)(C)NCc2ncc(C(C)C)o2)sc1C` the “Percent Effect” value was 0.4552%. For `CN(C)C(=O)CN1CCO[C@H]2CN(Cc3cccc(F)c3)C[C@H]21`, the “Percent Effect” value was 99.44%. In the case of `O=C(c1cccnc1)N1CC(S(=O)(=O)c2ccc(Cl)cc2)C1`, the “Percent Effect” value is reported as 139.6%. In the case of `CC(=O)N1CCC(Cc2cnc(-c3c(C)nn(C)c3C)cn2)CC1`, the “Percent Effect” value is reported as 190.1%. `Cn1ccc(CN2CCC3(CC2)CC(Nc2cnccn2)CO3)n1.O=C(O)C(F)(F)F` (centres undefined) was tested, and the “Percent Effect” value was 4.568%. For `Cc1nc(C)n(CC2CCCN(CCOc3ccc(F)cc3)C2)n1` (centres undefined), the “Percent Effect” value was 98.89%. For `CN(C)C(=O)N1CCC2(CCC(C(=O)N3CCCC3)O2)CC1` (centres undefined), the “Percent Effect” value was -25.65%.
